Results taken from PubChem BioAssay (NCI).
Compounds without any hit were thinned out: in the full panel of roughly 79,000, 15% have a hit. Values without a mark were called inactive. Active and inactive are the calls of the source. Cut-off read from the data, not from the text of the source: active = growth inhibition above about 70%; inactive = the rest.

What was measured:
[1] = NCI Yeast Anticancer Drug Screen. Data for the rad50 strain (AID 155);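 note: 0% = growth of vehicle-only cultures of the same strain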; conditions: S. cerevisiae rad50 strain growth inhibition; at 50.0 µM; stronger effect = higher value
Method in brief: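 Genetically altered yeast (DNA repair pathway); compound treatment; growth inhibition vs vehicle ctrl.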

[2] = NCI Yeast Anticancer Drug Screen. Data for the mec2-1 strain (AID 157); conditions: S. cerevisiae mec2-1 strain, at 50.0 µM, stronger effect = higher value
Method in brief: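 Mutant yeast (mec2-1) grown with compound; growth inhibition relative to vehicle control reported.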

[3] = NCI Yeast Anticancer Drug Screen. Data for the sgs1 mgt1 strain (AID 161);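 note: 0% = growth of cultures given vehicle only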; conditions: S. cerevisiae sgs1 mgt1 strain, at 50.0 µM, stronger effect = higher value
Method in brief: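 Growth of a repair-deficient yeast mutant was monitored after compound treatment and expressed as inhibition relative to vehicle-treated cultures.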

[4] = NCI Yeast Anticancer Drug Screen. Data for the cln2 rad14 strain (AID 165);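 note: 0% = growth equal to vehicle treated cultures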; conditions: S. cerevisiae cln2 rad14 strain, at 50.0 µM, stronger effect = higher value
Method in brief: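 Readout is yeast growth inhibition versus vehicle-treated controls, using a strain with cln2 and rad14 alterations exposed to compound.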

[5] = NCI Yeast Anticancer Drug Screen. Data for the bub3 strain (AID 167); conditions: S. cerevisiae bub3 mutant strain, at 50.0 µM, stronger effect = higher value
Method in brief: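 Yeast carrying a defined mutation is treated with each compound, and growth is compared with that of vehicle-exposed cells to give inhibition.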

[6] = NCI Yeast Anticancer Drug Screen. Data for the mlh1 rad18 strain (AID 175); conditions: S. cerevisiae mlh1 rad18 strain growth inhibition; at 50.0 µM; stronger effect = higher value
Method in brief: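 Genetically defined yeast (DNA repair-deficient) exposed to compounds; growth inhibition determined relative to vehicle.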

Compound | growth inhibition [1] | growth inhibition [2] | growth inhibition [3] | growth inhibition [4] | growth inhibition [5] | growth inhibition [6]
COc1cc(C2SC(N)=Nc3c2c(C)nn3C(=O)c2ccccc2O)ccc1O (stereo not given) | -4.9% | 24.1% | 22.5% | -1.35% | 40.4% | 16%
CCOC(=O)NC(C)(C)CN(CCO)C(=O)OCC | -5.9% | -3.4% | 1.4% | -4.9% | -21.9% | -8.7%
Nc1ccn(C2OC(CCl)C(O)C2O)c(=O)n1 (stereo not given) | 17.2% | 3.2% | -4.15% | 4.1% | -39.9% | -36.1%
O=[N+]([O-])c1ccc(Cl)c(C=NC23CC4CC(CC(C4)C2)C3)c1 | -13.6% | -24.8% | -29% | -9.3% | -22.9% | -8.9%
O=C1C2C3C=CC(C2C(=O)N1COP(=O)(O)O)C1C2C(=O)N(COP(=O)(O)O)C(=O)C2C31 (stereo not given) | 2.1% | 0.3% | 0.95% | 19.1% | -11.2% | -14.1%
Nc1nc2ccc([N+](=O)[O-])cc2s1 | 6.15% | -6.45% | 10.8% | -18.4% | -12.8% | -8.1%
CC1(C)CC(C)(Br)C(Br)C(=O)C1C(O)(C(F)(F)F)C(F)(F)F (stereo not given) | 99.5% (active) | 99.8% (active) | 99.8% (active) | 99.2% (active) | 99.6% (active) | 99.8% (active)
COc1ccc(Nc2cc(N)nc(N)n2)c(=S)[nH]1 | 0.05% | -2.85% | -5.15% | 1.75% | 3.05% | -0.95%
O=S(=O)(CS(=O)(=O)c1ccc(Br)cc1)c1ccc(Br)cc1 | 1.4% | 33.1% | -14.6% | 20.8% | 4.6% | 12%
CCCCOC(=O)C(=O)C(CC(CC)C(=O)c1ccccc1)C(=O)C=C(C)C (stereo not given) | -28.9% | -8.5% | -9.55% | -15.2% | -13.6% | 15.2%
CC(C)(C)CC(C)(C)NCc1ccc(Cl)cc1 | 78.6% (active) | 45% | 61.3% | 40.2% | 65.6% | 60.6%
Cc1ccc(C)c(NC(=O)NCc2ccc(Cl)cc2)c1 | -7.65% | -41.2% | -11.4% | 13.2% | -58.1% | 10.2%
COc1ccc(C(=O)Sc2c(-c3ccccc3)c(=O)n(-c3ccccc3)c(=S)n2-c2ccccc2)cc1 | 0.75% | -4.9% | 2.45% | 1.7% | 0.6% | 10.1%
CCCCSCCC(=O)O | 18.4% | -3.05% | -22.2% | 3.95% | 5.95% | 5.85%
Oc1ccc(-c2cc(-c3c(O)cc(O)cc3O)on2)cc1 | 4.25% | -1.45% | -17.4% | -2.85% | -7.45% | 9.35%
CCCCCCC(=O)/C=C/c1cccc(OCc2cccc(Cl)c2)c1 | 24.4% | 16.8% | 19.1% | 16.8% | 1.55% | 4.65%
Cc1cc(=O)c2cc(N=Cc3ccc(N(C)C)cc3)ccc2o1 | 5.25% | -10.9% | -16.8% | 17.1% | 0.75% | 16.1%
CCCCNS(=O)(=O)c1n[nH]c(=O)[nH]c1=O | -27.1% | -10.1% | -37.9% | -12.4% | -38% | -19.2%
CCc1c(NCCO)c(C(=O)NCCO)c2nc3ccccc3n2c1NCCO | 2.2% | 9.65% | -3.1% | -14.1% | -7.3% | 11.8%
O=S(=O)(c1ccccc1)c1ccc(CBr)cc1 | 16.1% | 1.85% | -10.4% | 17.5% | -2.55% | -8.9%
